Inconclusive results are not listed. Activity calls are given as the source filed them. Rule for the calls: active = hit-call score of the fitted dose curve at least 0.9, where 1 is the maximum; inconclusive = response in the unintended direction; inactive = score below 0.9.
Target: human AMP-activated Protein Kinase, alpha 1 (AMPKa1), PRKAA1 (gene 5562) (UniProt Q13131)
Assay: NVS_ENZ_hAMPKa1: NovaScreen (NVS) Enzymatic Assay for human AMP-activated Protein Kinase, alpha 1 (AMPKa1) (AID 2283130)
In short: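 Compounds were screened in duplicate at 25 uM, and those reaching ~30% inhibition were titrated up to 50 uM. The enzyme was recombinant human AMPKα1, and kinase turnover was read by fluorescence/mobility shift 1 h post-dosing as loss of signal versus DMSO.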

Sequence of human AMP-activated Protein Kinase, alpha 1 (AMPKa1), PRKAA1 (gene 5562) (Q13131 whole entry, looked up): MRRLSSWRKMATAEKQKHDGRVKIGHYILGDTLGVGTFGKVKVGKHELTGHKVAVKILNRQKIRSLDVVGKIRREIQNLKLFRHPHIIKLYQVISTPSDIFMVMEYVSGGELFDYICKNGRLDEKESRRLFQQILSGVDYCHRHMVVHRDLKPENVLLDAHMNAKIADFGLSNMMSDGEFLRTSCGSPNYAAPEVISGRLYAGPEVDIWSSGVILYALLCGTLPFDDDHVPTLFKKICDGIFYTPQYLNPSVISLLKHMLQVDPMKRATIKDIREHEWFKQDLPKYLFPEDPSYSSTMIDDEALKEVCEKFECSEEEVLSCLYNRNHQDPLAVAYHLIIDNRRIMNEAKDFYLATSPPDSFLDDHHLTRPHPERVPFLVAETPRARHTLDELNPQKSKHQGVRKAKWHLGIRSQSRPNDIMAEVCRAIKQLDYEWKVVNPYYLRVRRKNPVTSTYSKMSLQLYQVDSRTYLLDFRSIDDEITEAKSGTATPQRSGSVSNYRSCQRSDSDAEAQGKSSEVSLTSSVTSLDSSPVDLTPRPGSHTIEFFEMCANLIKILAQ

Structure (SMILES)	outcome	AC50
CCN(CC)N=O	inactive	
O=C(Oc1ccc(Br)cc1)N1CCN2CCC1CC2	inactive	
Oc1ccccc1Cl	inactive	
CCNS(=O)(=O)C(F)(F)C(F)(F)C(F)(F)C(F)(F)C(F)(F)C(F)(F)C(F)(F)C(F)(F)F	inactive	
Oc1ccc2ccc3cccc4ccc1c2c34		6.02 µM (active)
CCCCC(CC)COC(=O)c1ccc(C(=O)OCC(CC)CCCC)c(C(=O)OCC(CC)CCCC)c1 (stereo unspecified)	inactive	

Target: human Caspase 2 (CASP2), CASP2 (gene 835) (UniProt P42575)
Assay: NVS_ENZ_hCASP2: NovaScreen (NVS) Enzymatic Assay for human Caspase 2 (CASP2) (AID 2283135)
In short: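 Single-point duplicate testing at 25 uM preceded concentration series topping at 50 uM. Activity of the recombinant E. coli-derived protease was followed by fluorescent substrate cleavage 1 h post-dosing, relative to DMSO.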

Sequence of human Caspase 2 (CASP2), CASP2 (gene 835) (P42575 whole entry, looked up): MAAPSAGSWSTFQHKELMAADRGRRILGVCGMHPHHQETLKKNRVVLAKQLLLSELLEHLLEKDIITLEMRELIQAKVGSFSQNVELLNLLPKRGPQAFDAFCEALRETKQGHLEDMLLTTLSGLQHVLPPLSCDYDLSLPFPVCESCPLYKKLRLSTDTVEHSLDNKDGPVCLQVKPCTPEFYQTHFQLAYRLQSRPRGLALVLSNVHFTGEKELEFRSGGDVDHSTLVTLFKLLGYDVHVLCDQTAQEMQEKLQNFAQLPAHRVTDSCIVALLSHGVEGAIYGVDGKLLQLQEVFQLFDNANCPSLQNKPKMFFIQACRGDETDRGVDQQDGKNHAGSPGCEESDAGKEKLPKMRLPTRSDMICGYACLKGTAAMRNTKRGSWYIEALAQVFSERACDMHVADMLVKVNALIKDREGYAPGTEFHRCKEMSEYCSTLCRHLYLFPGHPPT

Structure (SMILES)	outcome
CCCCCCCCOC(=O)c1ccc(C(=O)OCCCCCCCC)c(C(=O)OCCCCCCCC)c1	inactive
Cc1ccc(N=C=O)cc1N=C=O	inactive
[Cl-].[Cl-].[Hg+2]	inactive

Target: human Caspase 5 (CASP5), CASP5 (gene 838) (UniProt P51878)
Assay: NVS_ENZ_hCASP5: NovaScreen (NVS) Enzymatic Assay for human Caspase 5 (CASP5) (AID 2283137)
In short: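 Caspase 5 enzyme activity, detected as fluorescence signal loss, is measured in a biochemical format using E. coli-expressed protein. Reading occurs 2 hours post-dosing. Screening runs at 25 uM, with confirmed actives titrated to 50 uM maximum.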

Sequence of human Caspase 5 (CASP5), CASP5 (gene 838) (P51878 whole entry, looked up): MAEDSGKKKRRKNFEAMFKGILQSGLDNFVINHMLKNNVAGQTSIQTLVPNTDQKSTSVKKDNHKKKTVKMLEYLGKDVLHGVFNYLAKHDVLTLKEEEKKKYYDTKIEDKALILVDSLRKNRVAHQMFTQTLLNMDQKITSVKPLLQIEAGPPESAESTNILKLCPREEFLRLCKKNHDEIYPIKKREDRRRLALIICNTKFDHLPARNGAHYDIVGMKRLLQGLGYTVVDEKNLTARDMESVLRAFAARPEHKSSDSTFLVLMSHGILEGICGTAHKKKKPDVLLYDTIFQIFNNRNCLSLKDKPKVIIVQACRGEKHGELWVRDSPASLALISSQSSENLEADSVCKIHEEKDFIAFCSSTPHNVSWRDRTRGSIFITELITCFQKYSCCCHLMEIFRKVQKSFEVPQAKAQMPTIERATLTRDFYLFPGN

Structure (SMILES)	outcome	AC50
Nc1ccc(Cl)cc1N	inactive	
c1ccc(C2CO2)cc1 (stereo unspecified)	inactive	
Cc1cccc(N)c1N	inactive	
CN(C)[C@@H]1C(=O)C(C(N)=O)=C(O)[C@@]2(O)C(=O)C3=C(O)c4c(O)cccc4[C@@](C)(O)[C@H]3C[C@@H]12		10.9 µM (active)
Oc1ccc2ccc3cccc4ccc1c2c34		5.32 µM (active)
Cc1ccc(N=C=O)cc1N=C=O	inactive	

Target: human AKT serine/threonine Kinase 1 (AKT1), AKT1 (gene 207) (UniProt P31749)
Assay: NVS_ENZ_hAKT1: NovaScreen (NVS) Enzymatic Assay for human AKT serine/threonine Kinase 1 (AKT1) (AID 2283138)
In short: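 A biochemical assay with recombinant enzyme and specific substrate, read by fluorescence intensity with mobility-shift separation 1 hour after dosing. Actives from 25 uM duplicate screening were titrated up to 50 uM against DMSO baseline.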

Sequence of human AKT serine/threonine Kinase 1 (AKT1), AKT1 (gene 207) (P31749 whole entry, looked up): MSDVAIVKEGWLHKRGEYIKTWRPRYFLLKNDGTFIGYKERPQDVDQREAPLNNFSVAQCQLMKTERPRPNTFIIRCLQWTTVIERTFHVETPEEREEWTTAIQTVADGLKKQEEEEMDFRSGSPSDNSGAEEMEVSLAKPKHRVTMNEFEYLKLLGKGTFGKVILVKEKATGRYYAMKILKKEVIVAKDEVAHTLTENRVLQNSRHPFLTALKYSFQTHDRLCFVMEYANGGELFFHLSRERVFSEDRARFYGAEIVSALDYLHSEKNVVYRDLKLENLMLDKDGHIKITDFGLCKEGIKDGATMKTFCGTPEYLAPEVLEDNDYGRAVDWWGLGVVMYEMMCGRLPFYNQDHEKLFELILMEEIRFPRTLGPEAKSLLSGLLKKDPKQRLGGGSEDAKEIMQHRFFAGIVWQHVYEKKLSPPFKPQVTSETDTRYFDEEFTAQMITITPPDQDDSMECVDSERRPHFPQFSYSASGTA

Structure (SMILES)	outcome
Clc1ccc(Cl)c(Cl)c1	inactive
c1ccc(NNc2ccccc2)cc1	inactive
CCNS(=O)(=O)C(F)(F)C(F)(F)C(F)(F)C(F)(F)C(F)(F)C(F)(F)C(F)(F)C(F)(F)F	inactive
O=P(OCCCl)(OCCCl)OCCCl	inactive
CC(C)N(Cc1ccccc1)C(=O)C(C)(C)C	inactive

Target: Caspase-3 (Homo sapiens) (UniProt P42574)
Assay: NVS_ENZ_hCASP3: NovaScreen (NVS) Enzymatic Assay for human Caspase 3 (CASP3) (AID 2283139)
Experimental: NVS_ENZ_hCASP3 is a biochemical, single-readout assay that uses extracted gene-proteins from E. coli in a cell-free assay. Measurements were taken 1 hour after chemical dosing in a 96-well plate.NVS_ENZ_hCASP3 is one of one assay component(s) measured or calculated from the NVS_ENZ_hCASP3 assay. It is designed to make measurements of enzyme activity, a form of enzyme reporter, as detected with fluorescence intensity signals by Fluorescence technology.Data from the assay component NVS_ENZ_hCASP3 was analyzed into 1 assay endpoint. This assay endpoint, NVS_ENZ_hCASP3, was analyzed in the positive analysis fitting direction relative to DMSO as the negative control and baseline of activity. Using a type of enzyme reporter, loss-of-signal activity can be used to understand changes in the enzymatic activity as they relate to the gene CASP3. Furthermore, this assay endpoint can be referred to as a primary readout, because this assay has produced multiple assay endpoints where this one serves a enzymatic activity function. To generalize the intended target to other relatable targets, this assay endpoint is annotated to the protease intended target family, where the subfamily is cysteine protease.
Binding assays used specific radioligands (tritiated, iodinated) with non-radioactive competitive displacement ligands in agonist or antagonist protocols (as indicated) and various reference compounds and inhibitors to titrate specific binding to receptors and transporters. Most enzyme assays (CYPs, kinases, phosphatases, proteases, HDACs) used recombinant protein and specific substrates (fluorescence mostly, some colorimetric and radioactive) and inhibitors, followed by a biochemical separation of substrate and product. All assays for the biochemical HTS were initially run in duplicate at a single concentration (10 uM for CYP450 assays and 25 uM for all others). […]

Sequence of Caspase-3 (Homo sapiens) (P42574 whole entry, looked up): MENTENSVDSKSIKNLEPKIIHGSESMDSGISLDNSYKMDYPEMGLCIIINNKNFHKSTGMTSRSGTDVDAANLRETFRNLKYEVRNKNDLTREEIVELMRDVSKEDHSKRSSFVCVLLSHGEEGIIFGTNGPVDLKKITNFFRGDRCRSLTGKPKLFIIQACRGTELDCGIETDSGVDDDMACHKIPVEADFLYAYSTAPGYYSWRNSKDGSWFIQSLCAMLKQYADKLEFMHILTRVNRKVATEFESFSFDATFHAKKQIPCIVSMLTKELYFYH

Structure (SMILES)	AC50	outcome
Nc1ccc(Cl)cc1N	4.4 µM (active)	
CCCCCCCCOC(=O)c1ccc(C(=O)OCCCCCCCC)c(C(=O)OCCCCCCCC)c1		inactive
CCCSC(=O)N(CCC)CCC		inactive

Target: human Beta-secretase (BACE), BACE1 (gene 23621) (UniProt P56817)
Assay: NVS_ENZ_hBACE: NovaScreen (NVS) Enzymatic Assay for human Beta-secretase (BACE) (AID 2283140);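 note: hits are inhibitors that reduce fluorescent substrate signal versus DMSO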
In short: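 Enzyme activity of SF9-produced BACE1 is measured cell-free by fluorescence, 1 hour post dosing, normalised to DMSO. Screening used 25 uM in duplicate, with concentration-response follow-up for actives.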

Sequence of human Beta-secretase (BACE), BACE1 (gene 23621) (P56817 whole entry, looked up): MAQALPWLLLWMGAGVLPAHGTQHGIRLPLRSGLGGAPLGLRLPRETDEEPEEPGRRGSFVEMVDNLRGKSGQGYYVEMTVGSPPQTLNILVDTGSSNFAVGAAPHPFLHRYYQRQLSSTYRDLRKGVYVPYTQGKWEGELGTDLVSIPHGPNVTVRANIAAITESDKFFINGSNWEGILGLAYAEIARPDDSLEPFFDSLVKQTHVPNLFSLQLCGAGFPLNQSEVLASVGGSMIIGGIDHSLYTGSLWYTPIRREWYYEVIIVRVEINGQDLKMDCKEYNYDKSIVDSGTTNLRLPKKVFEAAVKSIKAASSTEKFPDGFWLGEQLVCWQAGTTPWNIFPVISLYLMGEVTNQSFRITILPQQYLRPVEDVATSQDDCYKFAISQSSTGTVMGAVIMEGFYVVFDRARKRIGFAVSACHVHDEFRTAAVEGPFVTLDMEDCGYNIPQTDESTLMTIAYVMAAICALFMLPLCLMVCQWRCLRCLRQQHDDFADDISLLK

Structure (SMILES)	AC50	outcome
Nc1ccc(Cl)cc1N	2.52 µM (active)	
Cc1ccc(N)c(N)c1		inactive
CC(C)(O)c1cnn2c(-c3ccc(F)c(-c4c(F)cccc4C#N)c3)cnc2n1	5.34 µM (active)	
CCCCCCCCOC(=O)c1ccc(C(=O)OCCCCCCCC)c(C(=O)OCCCCCCCC)c1	11.2 µM (active)	
CCCCCOC(=O)c1ccccc1C(=O)OCCCCC	11.5 µM (active)	
O=[N+]([O-])c1ccc(Oc2ccc(Cl)cc2Cl)cc1		inactive
CN(C)[C@@H]1C(=O)C(C(N)=O)=C(O)[C@@]2(O)C(=O)C3=C(O)c4c(O)cccc4[C@@](C)(O)[C@H]3C[C@@H]12		inactive
CCNS(=O)(=O)C(F)(F)C(F)(F)C(F)(F)C(F)(F)C(F)(F)C(F)(F)C(F)(F)C(F)(F)F	8.43 µM (active)	
c1ccc2c(c1)-c1cccc3cccc-2c13	1.18 µM (active)	
Cc1cc(N=Nc2ccccc2C)ccc1N	25 µM (active)	
Oc1ccc2ccc3cccc4ccc1c2c34	8.84 µM (active)	
Cc1ccc(N=C=O)cc1N=C=O	8.64 µM (active)	
CCC[CH2][Sn]([Cl])([CH2]CCC)[CH2]CCC	4.02 µM (active)	

— PubChem BioAssay (EPA / NIEHS)
